# High-throughput results as filed in PubChem BioAssay.
# EP2 modulator = modulators of human EP2 prostaglandin E2 receptor | P43116 | induction, % at 25 µM | 0.83% of 260,000 active | AID 940 | EP2-expressing cells, cAMP HTRF FRET, PGE2 co-stimulation;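 active means compounds whose cAMP rise, as percent of the full-agonist control response, exceeds 60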;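 further: rat C6 glioma line stably carrying human EP2 under a CMV promoter; the protocol text gives 20 µM as final concentration; 100% = response of wells given 1 µM PGE2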
# Target sequence (P43116 whole entry, looked up): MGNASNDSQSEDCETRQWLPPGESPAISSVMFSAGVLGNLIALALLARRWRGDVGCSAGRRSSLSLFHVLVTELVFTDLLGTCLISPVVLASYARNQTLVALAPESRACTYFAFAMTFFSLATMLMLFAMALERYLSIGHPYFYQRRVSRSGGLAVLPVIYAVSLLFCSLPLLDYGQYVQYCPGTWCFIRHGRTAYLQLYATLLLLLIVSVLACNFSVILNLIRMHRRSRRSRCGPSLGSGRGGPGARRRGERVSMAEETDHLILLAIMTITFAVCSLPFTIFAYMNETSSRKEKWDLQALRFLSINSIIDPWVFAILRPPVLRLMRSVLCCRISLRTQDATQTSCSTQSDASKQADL
# KCC2 mod = modulators of human KCC2 chloride dependent transport | Q9H2X9 | KCC2 cells, thallium flux FluoZin-2 fluorescence | B-score of Tl+ flux slope (higher = more flux/activation; lower = inhibition) at 10 µM | 2.2% of 190,000 active | AID 1456;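 active means thallium flux slope and its plate-corrected score both differing from the plate sample mean at a set confidence after two filtering rounds, in either direction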;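 further: slope of fluorescence scaled to starting intensity during 10 to 20 s after thallium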
# EP2 antag = inhibitors of human EP2 prostaglandin E2 receptor. P43116. 0.52% of 260,000 active. C6 glioma cells expressing human EP2, cAMP TR-FRET; cells stimulated with saturating PGE2. inhibition, % at 25 µM;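 active means percent inhibition above 40 after rounding to a whole number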;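 further: rat C6 glioma host cells with rolipram phosphodiesterase inhibitor present; the protocol text gives 20 µM as final concentration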
# S1P3 antag = blocks the human S1P3 receptor; Q99500; CHO S1P3 NFAT-BLA reporter, FRET fluorescence, antagonist mode; inhibition, % at 4.98 µM; 0.27% of 170,000 active; AID 485;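 active means inhibition above the plate cutoff, the mean inhibition of test wells on that plate plus 3 SD, cut at about 28% in these data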;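 further: cells challenged with S1P at its EC80 of 0.8 µM; blue over green emission ratio from cleaved BLA substrate after 4 h stimulation; 0% = S1P-stimulated wells and 100% = unstimulated DMSO-only wells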
# * = called active by the depositor; nt = not tested or not shown; ! = repeats disagree. Only some compounds are listed: those with a hit (about 3.1% of all), similar ones and a draw of the others.
SMILES,EP2 modulator,KCC2 mod,EP2 antag,S1P3 antag
CCC(N)C(O)c1ccc(O)c(O)c1 (stereo not drawn),74*,nt,12,nt
COc1ccc(CN2C3CCC2CC(O)(c2ccccc2F)C3)cc1OC(C)C (stereo not drawn),-13,nt,6,nt
CC(C)c1ccc(C(c2c(O)c3ccccc3oc2=O)c2c(O)c3ccccc3oc2=O)cc1,-11,nt,70*,nt
COC(=O)[C@@H]1c2cc3c(c(O)c2[C@@H](O)C[C@]1(C)O)C(=O)c1c(O)cc2c(c1C3=O)O[C@H]1O[C@]2(C)[C@@H](O)[C@H](N(C)C)[C@H]1O,19,nt,49*,nt
CCCn1nc(CC(=O)N2CCCCC2CN2CCCCC2)c2ccccc2c1=O (stereo not drawn),-8,nt,5,nt
CCCc1ccc(CN2C3CCC2CC(O)(c2nccn2C)C3)s1 (stereo not drawn),-1,nt,5,nt
CN(CCc1ccccc1)Cc1nc2ccccc2c(=O)[nH]1,-20,nt,6,nt
CC(C)CC(NC(=O)C1CCCCC1)C(=O)N1CCC2(CC1)OCCO2 (stereo not drawn),2,nt,3,-4
COc1ccc(Nc2nc(CC(=O)N(C)CCN3CCCCC3)cs2)cc1,-15,nt,4,nt
O=C1C2CCCN2C(c2cccnc2)N1c1ccc(Cl)cc1 (stereo not drawn),-2,0.18,3,-7
C#CCOc1ccccc1CN1C2CCC1CC(O)(c1ccccc1F)C2 (stereo not drawn),-35,nt,6,nt
Cc1ccccc1C1=NCC(=S)Nc2ccc(Cl)cc21,27,5.7*,7,nt
COc1ccc(C)cc1CN1C2CCC1CC(O)(c1ccccc1F)C2 (stereo not drawn),5,nt,4,nt
CC1(C)CC(=N[N-]C(N)=[SH+])CC(C)(C)N1.CC1(C)CC(=N[N-]C(N)=[SH+])CC(C)(C)N1.[Ni],-6,nt,51*,nt
C[C@H]1CC[C@@H]2[C@@H](C)[C@H]3[C@H](C[C@H]4[C@@H]5CC=C6C[C@@H](O[C@@H]7O[C@H](CO)[C@H](O)[C@H](O[C@@H]8O[C@H](CO)[C@@H](O)[C@H](O)[C@H]8O)[C@H]7O[C@@H]7O[C@@H](C)[C@H](O)[C@@H](O)[C@H]7O)CC[C@]6(C)[C@H]5CC[C@]34C)N2C1,-72,0.0019,88*,-8
CCCSc1ncc(CN2C3CCC2CC(O)(c2ccc(OC)cc2)C3)cn1 (stereo not drawn),-61,nt,3,nt
C=CCN1C(=O)NC(=O)/C(=C/C=C/c2ccccc2)C1=O,-67,0.35,129*,-4
Cc1cccc(N2C(=O)NC(=O)/C(=C\C=C\c3ccco3)C2=O)c1,-109,-1.7,44*,-7
C=CCN1C(=O)CN=C(c2ccc(F)cc2)c2c1sc1c2CCCC1,65*,nt,3,nt
O=C(Nc1ccccc1O)c1ccc(Cl)c(S(=O)(=O)N2CCCCCC2)c1,-80,nt,6,nt
CCN(CC)c1ccc(N=Cc2c(O)n(CCc3ccc(OC)c(OC)c3)c(=O)[nH]c2=O)cc1,42,-0.35,8,6
COc1cc2c(cc1OC)[C@]13CC[N@+]4(C)CC5=CCO[C@@H]6CC(=O)N2[C@@H]1[C@@H]6[C@@H]5C[C@]34O,27,nt,42*,nt
Nc1c(C(=O)Nc2ccc([As](=O)(O)O)cc2)cnc2nnnn12,29,nt,52*,nt
COc1cccc2c1C(=O)c1c(O)c3c(c(O)c1C2=O)C[C@](O)(/C(C)=N/O)C[C@@H]3O[C@@H]1C[C@H](N)[C@@H](O)[C@H](C)O1,8,nt,46*,nt
CC(=O)O[C@H]1[C@@H]2[C@@H](OC(=O)Cc3ccccc3)[C@@H](C)C[C@]2(OC(C)=O)C(=O)/C(C)=C/[C@H]2[C@H](CC[C@@]13CO3)C2(C)C,22,nt,7,nt
SMILES,EP2 modulator,KCC2 mod,EP2 antag,S1P3 antag
C[N+]1(C)[C@@H]2CC[C@H]1CC(OC(=O)[C@@H](CO)c1ccccc1)C2 (stereo partly drawn),20,nt,50*,nt
O=C1C(=O)c2ccccc2-c2ccccc21,-38,0.73,45*,nt
CCCCCn1c(=O)c(C(=O)NCc2ccco2)c(O)c2ccccc21,58,0.67,5,0
COc1cccc(CN2CCN(C(=O)Cc3n[nH]c(=O)c4ccccc34)[C@@H](C)C2)c1,4,nt,nt,nt
COc1cccc(-n2c(SCCN3CCCCC3)nc3ccccc3c2=O)c1,-5,nt,16,nt
O=C(Cn1cc(/C=C2\C(=O)NC(=S)N(c3ccccc3)C2=O)c2ccccc21)NCc1ccco1,-80,nt,9,nt
CCCCn1c(=O)c(C(=O)NCc2ccncc2)c(O)c2ccccc21,63*,-2.1,17,-30
O=C1CCCN1C(=O)c1cccnc1,20,nt,19,nt
CC1CCC(NC(=O)CN2C3CCC2CC(O)(c2ccco2)C3)CC1 (stereo not drawn),-32,nt,nt,nt
C[C@]12CCC3C(CC[C@H]4C[C@@H](O)CC[C@]34C)C1CCC2=O (stereo partly drawn),-37,nt,42*,nt
COC1CC(O[C@H]2CC[C@]3(C=O)C4CC[C@]5(C)C(C6=CC(=O)OC6)CC[C@]5(O)C4CC[C@]3(O)C2)OC(C)C1O (stereo partly drawn),6,nt,12,nt
O=c1[nH]c(=O)n(Cc2ccco2)c(O)c1C=NCc1cccs1,17,nt,2,9
COC(=O)C1C=C2c3cccc4[nH]cc(c34)CC2N(C)C1 (stereo not drawn),-8,0.2,8,-7
Nc1ccc(S(=O)(=O)c2ccc(NCN3C(=O)NC(=O)C(=O)C3=O)cc2)cc1,14,nt,44*,nt
O=c1oc2ccccc2c(O)c1C(c1ccc([N+](=O)[O-])cc1)c1c(O)c2ccccc2oc1=O,9,-1.6,9,11
O=C(CN1C2CCC1CC(O)(c1ccco1)C2)NC(c1ccccc1)c1ccccc1 (stereo not drawn),3,nt,nt,nt
CO[C@@H]([CH2][Hg][n]1cnc2c1c(=O)n(C)c(=O)n2C)CN1C(=O)c2ccccc2S1(=O)=O,30,nt,49*,nt
C[C@]12CC[C@H](O[C@@H]3O[C@H](CO)[C@@H](O)[C@H](O)[C@H]3O)C[C@@H]1CC[C@@H]1[C@@H]2CC[C@]2(C)[C@@H](C3=CCOC3=O)CC[C@@]12O,-2,nt,53*,nt
COc1ccc(-n2c(=O)[nH]c3ccccc3c2=O)c(OC)c1,-21,0.16,11,-16
C[C@@]12C[C@@H](c3ccoc3)OC(=O)[C@@H]1CC[C@]1(C)C2[C@H]2C=C[C@]1(O)C(=O)O2 (stereo partly drawn),14,nt,10,nt
O=C(CN1C(=O)CN=C(c2ccsc2)c2c1sc1c2CCCC1)N1CCCCC1,15,nt,13,nt
O=C(C[C@H](c1ccccc1)c1c(O)c2ccccc2oc1=O)c1ccccc1,12,nt,46*,nt
N[C@H](Cc1ccc2oc3cc(=O)c4ccccc4c-3nc2c1)C(=O)O,-18,nt,68*,nt
O=C1NC(=O)N(c2ccccc2)C(=O)/C1=C/C=C/c1ccco1,-102,-1.4,47*,-2
CCOC(=O)c1c(C)n(Cc2ccco2)c2ccc(OC)cc12,64*,0.64,14,-13
